Source: article PMC4336329 (PLoS ONE, 2015)
The whole screen tested about 310,000 compounds, of which about 14,000 (4.5%) showed an effect of 50% or more. Effects have a minus sign here. The list comes from a sample in which strong results are over-represented; it also holds similar structures and randomly drawn compounds.

Molecular target: human ether-à-go-go-related gene (hERG) potassium channel (human, UniProt Q12809)
Assay: primary screen, population patch clamp on CHO cells stably expressing hERG; higher = less effect of the substance
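Further: peak tail current of the secondary pulse compared with the same well before compound.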

Sequence of human ether-à-go-go-related gene (hERG) potassium channel (Q12809 whole entry, looked up): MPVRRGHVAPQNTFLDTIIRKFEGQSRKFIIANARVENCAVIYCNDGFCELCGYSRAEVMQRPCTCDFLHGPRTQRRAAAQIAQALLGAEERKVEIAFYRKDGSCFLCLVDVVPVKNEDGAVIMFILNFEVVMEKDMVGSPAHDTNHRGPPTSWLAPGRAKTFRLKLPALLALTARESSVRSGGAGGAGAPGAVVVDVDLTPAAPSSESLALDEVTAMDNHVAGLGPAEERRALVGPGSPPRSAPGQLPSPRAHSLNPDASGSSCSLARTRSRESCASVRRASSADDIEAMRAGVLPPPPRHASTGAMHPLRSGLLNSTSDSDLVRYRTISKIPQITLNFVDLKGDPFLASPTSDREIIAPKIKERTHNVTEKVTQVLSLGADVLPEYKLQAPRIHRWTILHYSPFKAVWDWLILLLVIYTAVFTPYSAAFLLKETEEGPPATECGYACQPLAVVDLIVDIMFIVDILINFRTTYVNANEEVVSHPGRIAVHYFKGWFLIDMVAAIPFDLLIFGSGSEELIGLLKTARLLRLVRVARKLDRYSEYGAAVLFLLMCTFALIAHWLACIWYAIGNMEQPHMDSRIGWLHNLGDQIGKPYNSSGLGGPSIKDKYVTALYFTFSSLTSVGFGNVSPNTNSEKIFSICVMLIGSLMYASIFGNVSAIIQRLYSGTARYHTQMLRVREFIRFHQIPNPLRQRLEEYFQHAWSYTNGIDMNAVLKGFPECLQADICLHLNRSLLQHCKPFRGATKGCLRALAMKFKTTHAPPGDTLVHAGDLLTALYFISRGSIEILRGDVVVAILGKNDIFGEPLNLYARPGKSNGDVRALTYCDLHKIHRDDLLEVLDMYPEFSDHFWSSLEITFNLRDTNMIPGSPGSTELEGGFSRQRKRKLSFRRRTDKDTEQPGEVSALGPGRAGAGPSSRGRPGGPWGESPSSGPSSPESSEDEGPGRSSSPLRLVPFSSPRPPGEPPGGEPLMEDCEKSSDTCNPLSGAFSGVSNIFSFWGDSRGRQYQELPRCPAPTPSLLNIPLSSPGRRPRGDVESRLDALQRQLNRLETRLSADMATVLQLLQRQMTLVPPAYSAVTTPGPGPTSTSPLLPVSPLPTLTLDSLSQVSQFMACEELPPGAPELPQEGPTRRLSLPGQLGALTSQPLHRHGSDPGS

Compound | hERG current change (%, negative = inhibition) at 10uM [%]
Cc1ccc(NC(=O)COc2cccc(-n3cnnn3)c2)cc1[N+](=O)[O-] | -0.307
COc1ccc(C)cc1NC(=O)c1ccc2c(SCC(=O)O)c3c(nc2c1)CCCC3 | 10.9
CCn1c(=O)c2sccc2n2c(CCCC(=O)N3CCN(c4ccccn4)CC3)nnc12 | -17.6
Br.Clc1ccc2nc(CN3CCCCC3)cn2c1 | -32.7
Cc1cccc(NS(=O)(=O)c2ccc3[nH]c(=O)[nH]c3c2)c1C | 13.7
COc1ccc(-c2cn3c(C)c(C(=O)N4CCc5ccccc5C4)sc3n2)cc1 | -31.9
c1ccc(N2CCN(c3nc4cc5c(cc4s3)OCO5)CC2)cc1 | -11.2
CCn1c(CNc2ccc(F)cc2)nnc1SCCN1CCCCC1 | -12.1
COc1ccc(Cn2nnnc2CN2CCC(O)(c3ccc(F)cc3)CC2)cc1 | -14.5
O=C(CSc1nncn1-c1cccnc1)Nc1cccc([N+](=O)[O-])c1 | 4.83
O=C(NCc1ccccc1F)C1CCN(S(=O)(=O)c2ccccc2)CC1 | -12.1
CCN(CC)C(=O)CSc1nc(N)c(C#N)c(-c2cccs2)c1C#N | 15.5
CC(C)CCN1CCN(Cc2ccc(N3CCNC3=O)cc2)CC1CCO (stereo not shown) | -20.1
CCOc1ccccc1CN1CCN(Cc2csc(C(C)=O)c2)CC1CCO (stereo not shown) | -44.5
O=C(NC(=S)Nc1ccc(N2CCOCC2)cc1)c1cncc(Br)c1 | 19.5
COc1cccc(NC(=O)C2CCC2)c1 | 8.83
Cc1onc(-c2ccccc2Cl)c1C(=O)Nc1ccc2c(c1)OCO2 | 10.3
C/C(=N/NC(=O)CN1CCN(S(=O)(=O)c2ccc(C)cc2)CC1)c1cccc(O)c1 | -15
N=c1c2c3c(sc2ncn1CCN1CCOCC1)CCCCC3 | -42.9
O=C(CSc1nnc2ccc(-c3ccccn3)nn12)NCCc1ccccc1 | -6.49
O=C1CCCN1CCCNC(=S)Nc1ccc(Cl)cc1Cl | -65.5
O=C(CN1Cc2ccccc2C1=O)Nc1ccc2c(c1)OCCO2 | 3.26
CC(=O)c1ccc(/C=C/c2nc3ccccc3n2C)o1 | -5.96
Cc1ccc(C)c(SCC(=O)Nc2oc(C)c3c(C)n[nH]c(=O)c23)c1 | -52.4
COc1ccc2ccccc2c1CNC(C)CCc1ccccc1.O=C(O)C(=O)O (stereo not shown) | -77.8

Compound | hERG current change (%, negative = inhibition) at 10uM [%]
CCOC(=O)N1CCN(S(=O)(=O)c2cc(-c3nn4c(C)nnc4c4ccccc34)ccc2C)CC1 | -29
Cc1cccc(-c2nc3ccccc3c(=O)n2NC(=O)c2ccc([N+](=O)[O-])c(C)c2)c1 | 14.5
CCc1noc(C)c1C(=O)N1CCCC(N2CCN(c3ccc(F)cc3)CC2)C1 (stereo not shown) | -27.2
CCCOc1ccc(C(C)=O)cc1CC(C(=O)OCC)C(=O)OCC | 1.47
CCOC(=O)c1cc2c(=O)n3cccc(C)c3nc2n(CCCOC)c1=NC(=O)c1cccnc1 | -78.6
O=C(Cn1nc(-c2ccccc2)c2ccccc2c1=O)NN1CCOCC1 | 5.24
O=C(CC1SC(N2CCCCC2)=NC1=O)Nc1cccc(C(F)(F)F)c1 (stereo not shown) | 12.3
O=C(Cn1cnc2ccccc2c1=O)Nc1nnc(SCc2ccc(Cl)cc2)s1 | 10.9
CCOC(=O)[C@@H]1[C@H]2COc3cc(OC)ccc3[C@@H]2N2C(=O)N(c3ccc(C(F)(F)F)cc3)C(=O)[C@]12C | 15.1
CCOC(=O)C1=C(C)N(CCCC(=O)O)C(=O)NC1c1ccccc1OS(=O)(=O)c1ccc(C)cc1 (stereo not shown) | -15.2
COc1ccc(-n2cnc3cc(C(=O)NC4CCCC4)ccc32)cc1 | -67.9
CCOc1ccc(NC(=S)NCCCN2CCOCC2)cc1 | 10.7
COc1ccc(COCC(O)CN2CCC(CN3C(=O)c4cccc5cccc(c45)C3=O)CC2)cc1OC.Cl (stereo not shown) | -71.5
CC(C)(c1ccccc1)c1ccc(OCCCN2CCNCC2)cc1.O=C(O)C(=O)O | 3.19
CCc1cc2c(NCCC(=O)O)nc(C)nc2s1 | 24.2
Cc1cccc(N2CCN(C(=O)C3CCC(=O)N(C4CC4)C3)CC2)c1C (stereo not shown) | 0.967
CC(C)(C)c1ccc(C(=O)C2CCCN(Cc3ccon3)C2)cc1 (stereo not shown) | -1.45
Cc1oc(-c2cccc(Cl)c2)nc1CS(=O)(=O)CC(=O)NC1CCCC1 | 6.45
CCn1c(N2CCN(C(=S)NCC(C)C)CC2)nc2ccccc21 | -30.4
CC(C#N)Sc1ncnc2sc3c(c12)CCC3 (stereo not shown) | 0.835
O=C(NCCC1=CCCCC1)C1CCC(=O)N(Cc2ccc(Cl)cc2)C1 (stereo not shown) | -2.34
CCC(Sc1nc2ccccc2c(=O)n1CC1CCCO1)C(=O)NCc1cccnc1 (stereo not shown) | -23.5
N/C(=N\OC(=O)/C=C/c1ccccc1)c1ccncc1 | -52.3
O=C(Nc1cccc(Cl)c1)C1CCCCC1 | -9.14
c1ccc(-c2noc(-c3ccc4ccccc4c3)n2)cc1 | 11.9

Compound | hERG current change (%, negative = inhibition) at 10uM [%]
CCCCNC(=S)N(C)/N=C/c1ccc(OCC(=O)Nc2ccc(OC)cc2)c(OC)c1 | -4.23
CCOc1ccc(-n2c(-c3ccccc3)c[n+]3c2CCC3)cc1.[Br-] | -54
CC1CC(OC(=O)c2ccccc2)CC(C)N1C.Cl (stereo not shown) | -5.09
Cc1ccc2nc(Nc3ncc4c(n3)CC(C)(C)CC4=O)nc(C)c2c1 | 15.3
O=S(=O)(c1cccc(Br)c1)N1CCN(C(=S)NCC2CCCO2)CC1 (stereo not shown) | 11.6
CCn1c(=O)c(C(=O)NCCCO)c(O)c2ccccc21 | 10.1
COc1cc(CN2CCC(C(=O)NCC(C)(C)CN(C)C)CC2)ccc1OCc1ccccc1.O=C(O)C(=O)O | 13.6
COc1ccc(Cl)cc1NC(=O)C1(c2cccs2)CCOCC1 | -17.8
CCS(=O)(=O)Nc1ccc(C2=NN(C(=O)c3ccccc3)C(c3cccs3)C2)cc1 (stereo not shown) | 4.84
CCN1CCN(Cc2ccc(NC(=O)c3cc(NC(=O)c4cncc(-c5cccs5)c4)cc(OC)c3)cc2C(F)(F)F)CC1.O=C(O)C(F)(F)F | 9.85
c1ccc2c(c1)nc(Nc1ccc(N3CCCCC3)cc1)c1nncn12 | -13.8
CCc1nc(N2CCN(S(=O)(=O)c3ccc(Br)cc3)CC2)c2c(C)c(C)sc2n1 | -32
COc1ccccc1NC(=O)CSc1nnc(Cn2nnc(-c3ccccc3)n2)n1-c1ccccc1 | -5.02
O=S(=O)(Oc1ccccc1C(=S)N1CCOCC1)c1ccc(Cl)cc1 | 3.56
O=C(NNC(=S)NC(=O)c1ccccc1[N+](=O)[O-])c1ccccc1Cl | 6.38
CC1(C(=O)N2CCC(CC3CC(c4cccc(Br)c4)=NO3)(C(=O)NCC3CCCCC3)CC2)CC1 (stereo not shown) | -20.1
COc1ccc(NC(=O)C2CC(=O)N(Cc3ccco3)C2)cc1Cl (stereo not shown) | -4.14
O=C(NCC(c1ccco1)N1CCCC1)c1ccccc1Sc1ccc(C(F)(F)F)cc1[N+](=O)[O-] (stereo not shown) | -55.4
O=C1[C@H]2[C@@H](C(=O)N1c1cccc3ccccc13)C1(C(=O)c3ccccc3C1=O)N1CCC[C@@H]21 | -69
CCCCc1ccc(NC(=O)CSc2nc(=O)n(CCCN3CCOCC3)c3c2CCC3)cc1 | -64.5
O=[N+]([O-])c1ccc(CN2CCOCCOCCN(Cc3ccc([N+](=O)[O-])cc3)CCOCC2)cc1 | -77.8
COc1ccc(CCNC(=S)Nc2cccc3ccccc23)cc1 | -4.42
Cc1ccccc1N1CCN(CCC(=O)Nc2ccc(F)cc2)CC1 | -67.5
CCOC(=O)COn1c(-n2nc(C)cc2C)nc2ccccc2c1=O | 0.487
CCOC(=O)N1CCC(NS(=O)(=O)c2cc3c(cc2C)NC(=O)CO3)CC1 | -7.84

Compound | hERG current change (%, negative = inhibition) at 10uM [%]
CCOC(=O)C1=C(C)N(c2ccccc2)C(=O)/C1=C\c1cccs1 | 18.1
O=C(CN1CCN(Cc2ccccc2)CC1)NC(=O)NC1CCCCC1 | -46.3
Cc1ccc(-n2ncc3c2CC(C)(C)CC3NC(=O)c2ccc[n+]([O-])c2)cc1 (stereo not shown) | -1.89
COc1cc(C(=O)N2CCN(c3ccc(C)cc3C)CC2)cc(OC)c1OC | -19.7
CCOC(=O)C1CCN(Cc2cc(C(C)C)c(O)c(C(C)C)c2)CC1 | -41.3
COC(=O)c1ccc(CSc2ccc3nnc(-c4cccc(F)c4)n3n2)o1 | -62
O=C(Nc1cccc(Cl)c1)N1CCC(CO)(CCOc2ccccc2)CC1 | -58.6
Cc1ccc(NC(=O)COC(=O)c2ccc(Cl)nc2)cc1S(=O)(=O)N1CCCCC1 | 15.2
O=C(N/C(=C\c1ccco1)C(=O)N1CCOCC1)c1ccc([N+](=O)[O-])cc1 | -70.8
CCCCN(CCCC)CC(O)Cn1c2ccccc2c(=O)c2ccccc21 (stereo not shown) | -68
CC(=O)Nc1cc2c(cc1C(=O)c1ccc(C)cc1)OCCO2 | 5.77
CCCc1ccc2oc(C(=O)N3CCCC3)c(C)c2c1 | -7.11
Cc1noc(C)c1S(=O)(=O)Nc1ccc(C(=O)N2CCC(C)CC2)cc1 | -4.35
CCOc1ccc(Nc2nc(N3CCOCC3)nc(N3CCOCC3)n2)cc1 | -17.9
Cn1c2ccccc2c2ncn(Cc3ccc(F)cc3)c(=O)c21 | 8
CCOC(=O)C1CCN(C(c2ccccn2)c2c(C)[nH]c3ccccc23)CC1 (stereo not shown) | -19.8
CCC1C(=O)CC(c2ccccc2)NC1c1ccccc1 (stereo not shown) | -21.4
Cn1c(=O)c2c(nc(CN3CCC(C(N)=O)CC3)n2CCc2ccccc2)n(C)c1=O | 4.44
Cc1ncc(C(=O)O)c(C(=O)O)c1N | 13.4
O=C(CCC1CCCCC1)N1CCN(Cc2ccc3c(c2)OCO3)CC1 | -67.2
CC(=O)c1cccc(CN2CCCC(CCC(=O)NCc3ccc(F)c(F)c3)C2)c1 (stereo not shown) | -74.7
Cc1oc(S(=O)(=O)N2CCOCC2)cc1C(=O)Nc1ccc(F)cc1 | -6.29
